SK-BR-3 tox 24h = SK-BR-3 proliferation inhibitors. 0.47% of 41,000 active. viability, % at 10 µM. SK-BR-3 viability, CellTiter-Glo ATP luminescence, 24 h; stronger effect = lower value. AID 847;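 active = viability at or below the median of all test compounds minus 3 SD, in both replicates if run twice, cut at about 45% in these data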;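 note: 100% = median untreated cell wells and 0% = median positive control drug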
HER2 expr 66K = lowers expression of human Her2 kinase | P04626 | SKBR-3 HER2 protein level, AlphaScreen, 18-24 h; stronger effect = lower value | HER2 level % of control, % at 10 µM | 0.69% of 65,000 active | AID 645;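 active = HER2 level under 5% of the carrier-only control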;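 note: 100% = DMSO carrier and 0% = 500 nM PU-H71 HSP90 inhibitor; lower value means stronger loss of Her2 protein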
mHtt clearance = mutant huntingtin protein clearance; inhibition, % at 1.5 µM; 0.42% of 47,000 active; HeLa Exon1htt(103Q)mCFP, aggregate imaging; zero = plate's median compound well;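 active = inhibition of aggregate fluorescence above about 70%, also judged a hit by eye on the cell image, limit read from the data, passing the limit was not always enough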;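 note: cells exposed to compound for three days before fixation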
Active calls of the source: *; · = not tested or not shown. Most compounds without a hit are left out; they make up all but 0.97% or so of the library.

SMILES | SK-BR-3 tox 24h | HER2 expr 66K | mHtt clearance
COc1ccc(CCNC(=O)c2c(N)n(CCN3CCOCC3)c3nc4ccccc4nc23)cc1 | 120 | 57 | 19
O=C(NC1CC1)C1CSC(c2cccnc2)=N1 (configuration not stated) | · | 80 | -36
CC(=NCCCn1ccnc1)c1c(O)n(C)c(=O)n(C)c1=O | 96 | 107 | -15
Nc1ccccc1C(=O)OCCOc1ccccc1 | 91 | 80 | ·
O=c1c(C=NCc2cccs2)c(O)n(C2CCCCC2)c(=O)n1C1CCCCC1 | · | · | 26
Cc1c(/C=C2/CC3C4CC=C5CC(O)CCC5(C)C4CCC3(C)C2=O)cnn1C (configuration not stated) | · | · | 4
Nc1c(C(=O)NCCc2ccccc2)c2nc3ccccc3nc2n1CCN1CCOCC1 | 2.9* | -5.1* | -23
Cn1ncnc2c(=O)n(C)c(=O)nc1-2 | 5.5* | 1.0* | ·
C=CCn1c(O)c(C(C)=NCc2cccnc2)c(=O)[nH]c1=O | 92 | 101 | 34
CC(C(N)=O)N1CC(c2ccc(Cl)cc2)CC1=O (configuration not stated) | 93 | 100 | ·
O=C(Cc1ccccc1)N1CCN(C2CCCC2)CC1 | 88 | 120 | -106
Cc1ccc(CN2C(=O)NC(=O)C3(Cc4c(nc5ccccn5c4=O)N4CCCCCC43)C2=O)cc1 (configuration not stated) | 78 | 68 | 26
CCN1CCC2(CCNC2)C1 (configuration not stated) | · | 124 | ·
Cc1cccc(C)c1NC1=NCCCS1 | · | -9.3* | ·
CNCC1(c2ccccc2)CCCC1 | · | · | -28
CN(C)CCN=Cc1c(O)n(-c2cccc(C(F)(F)F)c2)c(=O)[nH]c1=O | 98 | 60 | ·
N=C(N)c1c(O)n(C2CCCCC2)c(=O)n(C2CCCCC2)c1=O | 2.8* | -6.5* | ·
C[C@@]1(CO)[C@H](O)CC[C@@]2(C)[C@H]1CC[C@H]1C[C@@H]3C[C@@]12CC[C@]3(O)CO | 126 | -15* | ·
CCCCP(=O)(O)CCC(=O)O | 87 | 119 | 27
C=CCn1c(O)c(C(C)=NCc2cc(OC)cc(OC)c2)c(=O)[nH]c1=O | 38* | 72 | ·
O=C(COc1ccccc1)N1CCN(C2CCCC2)CC1 | 110 | -4.8* | ·

Screening results from PubChem BioAssay.
